# About 79,000 compounds went through this panel and 15% of them were active in at least one assay; those are over-represented in the sample as a whole. A number with no mark means an inactive call. Calls of active or inactive are those of the source. Rule as the data show it: active = growth inhibition above about 70%; inactive = the rest.
# Columns and labels:
# [1] = NCI Yeast Anticancer Drug Screen. Data for the mlh1 strain (AID 171);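 also: 0% = growth of vehicle-treated control cultures of the same strain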; conditions: S. cerevisiae mlh1 strain growth inhibition, active compounds read high
# Method in brief: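 Measured: yeast growth. Reference: vehicle-treated controls. Organism: strain with a defined alteration affecting DNA damage repair or cell cycle control, treated with compound.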
# [2] = NCI Yeast Anticancer Drug Screen. Data for the sgs1 strain (AID 173);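 also: 0% = growth of vehicle-only control cultures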; conditions: S. cerevisiae sgs1 mutant, active compounds read high
# Method in brief: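 Each compound was added to cultures of the altered yeast strain. Growth was recorded, and inhibition was derived by comparison with vehicle controls.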
# [3] = NCI Yeast Anticancer Drug Screen. Data for the mlh1 rad18 strain (AID 175); conditions: S. cerevisiae mlh1 rad18 strain growth inhibition, active compounds read high
# Method in brief: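 Genetically defined yeast (DNA repair-deficient) exposed to compounds; growth inhibition determined relative to vehicle.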
# [4] = NCI Yeast Anticancer Drug Screen. Data for the rad18 strain (AID 177); conditions: S. cerevisiae rad18 mutant growth inhibition, active compounds read high
# Method in brief: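 Vehicle-treated cultures served as the baseline for scoring compound-induced growth inhibition in DNA-repair-mutant yeast.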
# [5] = NCI Yeast Anticancer Drug Screen. Data for the wt1 strain (AID 149);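 also: 0% = growth of vehicle-treated wt1 cultures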; conditions: S. cerevisiae wt1 strain (SPY 50644) growth inhibition, active compounds read high
# Method in brief: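 Each compound is tested on wt1 yeast and the loss of growth versus vehicle gives the inhibition value.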
# [6] = NCI Yeast Anticancer Drug Screen. Data for the rad50EPP+ strain (AID 151);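 also: 0% = growth of vehicle-treated control cultures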; conditions: S. cerevisiae rad50 mutant strain, active compounds read high
# Method in brief: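 Vehicle-normalised growth inhibition; rad50EPP+ yeast strain, altered in DNA damage repair, compound-treated.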
# [7] = NCI Yeast Anticancer Drug Screen. Data for the mgt1 strain (AID 153); conditions: S. cerevisiae mgt1 mutant growth inhibition, active compounds read high
# Method in brief: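 Vehicle-normalized growth inhibition is determined in mgt1 yeast, a strain selected for a defined alteration in DNA repair or cell cycle control.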
# [8] = NCI Yeast Anticancer Drug Screen. Data for the rad50 strain (AID 155);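 also: 0% = growth of vehicle-only cultures of the same strain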; conditions: S. cerevisiae rad50 strain growth inhibition, active compounds read high
# Method in brief: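 Vehicle-treated cultures provide the reference for the growth inhibition reported for compound-exposed, repair-deficient yeast.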
# [9] = NCI Yeast Anticancer Drug Screen. Data for the mec2-1 strain (AID 157); conditions: S. cerevisiae mec2-1 strain, active compounds read high
# Method in brief: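 Mutant yeast (mec2-1) grown with compound; growth inhibition relative to vehicle control reported.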
# [10] = NCI Yeast Anticancer Drug Screen. Data for the rad14 strain (AID 159);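 also: 0% = growth of vehicle-treated control cultures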; conditions: S. cerevisiae rad14 strain growth inhibition, active compounds read high
# Method in brief: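 Inhibition of growth is reported for a repair-deficient yeast mutant following compound treatment, calculated relative to cultures that received vehicle.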
# [11] = NCI Yeast Anticancer Drug Screen. Data for the sgs1 mgt1 strain (AID 161);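 also: 0% = growth of cultures given vehicle only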; conditions: S. cerevisiae sgs1 mgt1 strain, active compounds read high
# Method in brief: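 This yeast growth screen uses a strain with defined DNA-repair lesions; compound-treated growth is compared with vehicle-treated growth.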
# [12] = NCI Yeast Anticancer Drug Screen. Data for the CLN2oe strain (AID 163);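 also: 0% = growth of vehicle-only control cultures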; conditions: S. cerevisiae CLN2oe strain, active compounds read high
# Method in brief: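 Compounds are applied to yeast harbouring a defined cell-cycle control change; reduced growth compared with vehicle-treated controls gives the value.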
# [13] = NCI Yeast Anticancer Drug Screen. Data for the cln2 rad14 strain (AID 165);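 also: 0% = growth equal to vehicle treated cultures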; conditions: S. cerevisiae cln2 rad14 strain, active compounds read high
# Method in brief: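 Readout is yeast growth inhibition versus vehicle-treated controls, using a strain with cln2 and rad14 alterations exposed to compound.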
# [14] = NCI Yeast Anticancer Drug Screen. Data for the bub3 strain (AID 167); conditions: S. cerevisiae bub3 mutant strain, active compounds read high
# Method in brief: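 Mutant yeast screening strain plus compound; vehicle-treated cultures serve as the 0% inhibition reference.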
# [15] = NCI Yeast Anticancer Drug Screen. Data for the wt2 strain (AID 169); conditions: S. cerevisiae wt2 strain growth inhibition, active compounds read high
# Method in brief: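 Against vehicle-treated controls, the growth of yeast exposed to each compound was compared, and the inhibition was recorded.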
# [16] = at 5.0 µM (retest, dose inferred, filed as 0.5)
# [17] = at 50.0 µM (retest, dose inferred, filed as 5.0)
compound,measurement,setting,value
COc1cc(C(C)C(C(=O)O)C(=O)C(=O)O)cc(OC)c1OC (centres undefined),growth inhibition,[1]; at 1.2 µM,0%
same,growth inhibition,[1]; at 3.7 µM,0%
same,growth inhibition,[1]; at 11.0 µM,2%
same,growth inhibition,[1]; at 33.0 µM,3%
same,growth inhibition,[1]; at 100.0 µM,6%
same,growth inhibition,[2]; at 1.2 µM,-1%
same,growth inhibition,[2]; at 3.7 µM,-1%
same,growth inhibition,[2]; at 11.0 µM,0%
same,growth inhibition,[2]; at 33.0 µM,2%
same,growth inhibition,[2]; at 100.0 µM,6%
same,growth inhibition,[3]; [16],-3%
same,growth inhibition,[3]; [17],41%
same,growth inhibition,[3]; at 50.0 µM,44.9%
same,growth inhibition,[4]; at 1.2 µM,-5%
same,growth inhibition,[4]; at 3.7 µM,-2%
same,growth inhibition,[4]; at 11.0 µM,-4%
same,growth inhibition,[4]; at 33.0 µM,1%
same,growth inhibition,[4]; at 100.0 µM,9%
CCN(CC)CCSc1c2ccccc2nc2cc(NCC(=O)Nc3ccccc3-c3ccccc3NC(=O)CNc3ccc4c(SCCN(CC)CC)c5ccccc5nc4c3)ccc12,growth inhibition,[5]; at 1.2 µM,-21%
same,growth inhibition,[5]; at 3.7 µM,-16%
same,growth inhibition,[5]; at 11.0 µM,-25%
same,growth inhibition,[5]; at 33.0 µM,23%
same,growth inhibition,[5]; at 100.0 µM,96% (active)
same,growth inhibition,[6]; at 1.2 µM,9%
same,growth inhibition,[6]; at 3.7 µM,10%
same,growth inhibition,[6]; at 11.0 µM,-8%
same,growth inhibition,[6]; at 33.0 µM,38%
same,growth inhibition,[6]; at 100.0 µM,89% (active)
same,growth inhibition,[7]; at 1.2 µM,9%
same,growth inhibition,[7]; at 3.7 µM,17%
same,growth inhibition,[7]; at 11.0 µM,19%
same,growth inhibition,[7]; at 33.0 µM,85% (active)
same,growth inhibition,[7]; at 100.0 µM,97% (active)
same,growth inhibition,[8]; at 1.2 µM,13%
same,growth inhibition,[8]; at 3.7 µM,15%
same,growth inhibition,[8]; [16],23%
same,growth inhibition,[8]; at 11.0 µM,15%
same,growth inhibition,[8]; at 33.0 µM,75% (active)
same,growth inhibition,[8]; [17],96% (active)
same,growth inhibition,[8]; at 50.0 µM,89.5% (active)
same,growth inhibition,[8]; at 100.0 µM,95% (active)
same,growth inhibition,[9]; at 1.2 µM,23%
same,growth inhibition,[9]; at 3.7 µM,22%
same,growth inhibition,[9]; [16],20%
same,growth inhibition,[9]; at 11.0 µM,16%
same,growth inhibition,[9]; at 33.0 µM,91% (active)
same,growth inhibition,[9]; [17],98% (active)
same,growth inhibition,[9]; at 50.0 µM,89.5% (active)
same,growth inhibition,[9]; at 100.0 µM,97% (active)
same,growth inhibition,[10]; at 1.2 µM,-14%
same,growth inhibition,[10]; at 3.7 µM,-15%
same,growth inhibition,[10]; at 11.0 µM,-12%
same,growth inhibition,[10]; at 33.0 µM,74% (active)
same,growth inhibition,[10]; at 100.0 µM,96% (active)
same,growth inhibition,[11]; [16],21%
same,growth inhibition,[11]; [17],97% (active)
same,growth inhibition,[11]; at 50.0 µM,89.2% (active)
same,growth inhibition,[12]; at 1.2 µM,2%
same,growth inhibition,[12]; at 3.7 µM,7%
same,growth inhibition,[12]; at 11.0 µM,11%
same,growth inhibition,[12]; at 33.0 µM,44%
same,growth inhibition,[12]; at 100.0 µM,96% (active)
same,growth inhibition,[13]; [16],15%
same,growth inhibition,[13]; [17],13%
same,growth inhibition,[13]; at 50.0 µM,41%
same,growth inhibition,[14]; at 1.2 µM,36%
same,growth inhibition,[14]; at 3.7 µM,30%
same,growth inhibition,[14]; [16],27%
same,growth inhibition,[14]; at 11.0 µM,31%
same,growth inhibition,[14]; at 33.0 µM,92% (active)
same,growth inhibition,[14]; [17],89% (active)
same,growth inhibition,[14]; at 50.0 µM,90.5% (active)
same,growth inhibition,[14]; at 100.0 µM,98% (active)
same,growth inhibition,[15]; at 1.2 µM,-5%
same,growth inhibition,[15]; at 3.7 µM,-3%
same,growth inhibition,[15]; at 11.0 µM,2%
same,growth inhibition,[15]; at 33.0 µM,48%
same,growth inhibition,[15]; at 100.0 µM,96% (active)
same,growth inhibition,[1]; at 1.2 µM,-12%
same,growth inhibition,[1]; at 3.7 µM,-7%
same,growth inhibition,[1]; at 11.0 µM,-5%
same,growth inhibition,[1]; at 33.0 µM,80% (active)
same,growth inhibition,[1]; at 100.0 µM,96% (active)
same,growth inhibition,[2]; at 1.2 µM,-14%
same,growth inhibition,[2]; at 3.7 µM,-18%
same,growth inhibition,[2]; at 11.0 µM,-22%
same,growth inhibition,[2]; at 33.0 µM,63%
same,growth inhibition,[2]; at 100.0 µM,96% (active)
same,growth inhibition,[3]; [16],42%
same,growth inhibition,[3]; [17],98% (active)
same,growth inhibition,[3]; at 50.0 µM,89% (active)
same,growth inhibition,[4]; at 1.2 µM,16%
same,growth inhibition,[4]; at 3.7 µM,12%
same,growth inhibition,[4]; at 11.0 µM,11%
same,growth inhibition,[4]; at 33.0 µM,69%
same,growth inhibition,[4]; at 100.0 µM,97% (active)
CCC(C)/C(C)=N/NC(N)=O (centres undefined),growth inhibition,[5]; at 1.2 µM,0%
same,growth inhibition,[5]; at 3.7 µM,2%
same,growth inhibition,[5]; at 11.0 µM,3%
same,growth inhibition,[5]; at 33.0 µM,3%
same,growth inhibition,[5]; at 100.0 µM,1%
same,growth inhibition,[6]; at 1.2 µM,-5%
same,growth inhibition,[6]; at 3.7 µM,-1%
same,growth inhibition,[6]; at 11.0 µM,-3%
same,growth inhibition,[6]; at 33.0 µM,-9%
same,growth inhibition,[6]; at 100.0 µM,-14%
same,growth inhibition,[7]; at 1.2 µM,0%
same,growth inhibition,[7]; at 3.7 µM,-2%
same,growth inhibition,[7]; at 11.0 µM,1%
same,growth inhibition,[7]; at 33.0 µM,14%
same,growth inhibition,[7]; at 100.0 µM,1%
same,growth inhibition,[8]; at 1.2 µM,2%
same,growth inhibition,[8]; at 3.7 µM,0%
same,growth inhibition,[8]; [16],-7%
same,growth inhibition,[8]; at 11.0 µM,0%
same,growth inhibition,[8]; at 33.0 µM,0%
same,growth inhibition,[8]; [17],30%
same,growth inhibition,[8]; at 50.0 µM,58.2%
same,growth inhibition,[8]; at 100.0 µM,0%
same,growth inhibition,[9]; at 1.2 µM,-1%
same,growth inhibition,[9]; at 3.7 µM,2%
same,growth inhibition,[9]; [16],-3%
same,growth inhibition,[9]; at 11.0 µM,-1%
same,growth inhibition,[9]; at 33.0 µM,-3%
same,growth inhibition,[9]; [17],-2%
same,growth inhibition,[9]; at 50.0 µM,18.1%
same,growth inhibition,[9]; at 100.0 µM,1%
same,growth inhibition,[10]; at 1.2 µM,-2%
same,growth inhibition,[10]; at 3.7 µM,0%
same,growth inhibition,[10]; at 11.0 µM,1%
same,growth inhibition,[10]; at 33.0 µM,0%
same,growth inhibition,[10]; at 100.0 µM,0%
same,growth inhibition,[11]; [16],5%
same,growth inhibition,[11]; [17],48%
same,growth inhibition,[11]; at 50.0 µM,36.9%
same,growth inhibition,[12]; at 1.2 µM,-7%
same,growth inhibition,[12]; at 3.7 µM,0%
same,growth inhibition,[12]; at 11.0 µM,0%
same,growth inhibition,[12]; at 33.0 µM,-6%
same,growth inhibition,[12]; at 100.0 µM,-5%
same,growth inhibition,[13]; [16],5%
same,growth inhibition,[13]; [17],12%
same,growth inhibition,[13]; at 50.0 µM,22.5%
same,growth inhibition,[14]; at 1.2 µM,-2%
same,growth inhibition,[14]; at 3.7 µM,-2%
same,growth inhibition,[14]; [16],8%
same,growth inhibition,[14]; at 11.0 µM,0%
same,growth inhibition,[14]; at 33.0 µM,-3%
same,growth inhibition,[14]; [17],43%
same,growth inhibition,[14]; at 50.0 µM,25%
same,growth inhibition,[14]; at 100.0 µM,-10%
same,growth inhibition,[15]; at 1.2 µM,1%
same,growth inhibition,[15]; at 3.7 µM,2%
same,growth inhibition,[15]; at 11.0 µM,3%
same,growth inhibition,[15]; at 33.0 µM,4%
same,growth inhibition,[15]; at 100.0 µM,2%
same,growth inhibition,[1]; at 1.2 µM,1%
same,growth inhibition,[1]; at 3.7 µM,1%
same,growth inhibition,[1]; at 11.0 µM,2%
same,growth inhibition,[1]; at 33.0 µM,1%
same,growth inhibition,[1]; at 100.0 µM,0%
same,growth inhibition,[2]; at 1.2 µM,0%
same,growth inhibition,[2]; at 3.7 µM,4%
same,growth inhibition,[2]; at 11.0 µM,3%
same,growth inhibition,[2]; at 33.0 µM,3%
same,growth inhibition,[2]; at 100.0 µM,2%
same,growth inhibition,[3]; [16],1%
same,growth inhibition,[3]; [17],76% (active)
same,growth inhibition,[3]; at 50.0 µM,68%
same,growth inhibition,[4]; at 1.2 µM,1%
same,growth inhibition,[4]; at 3.7 µM,0%
same,growth inhibition,[4]; at 11.0 µM,-7%
same,growth inhibition,[4]; at 33.0 µM,3%
same,growth inhibition,[4]; at 100.0 µM,5%
